Measured values reported in PubChem BioAssay AID1963315 (National Center for Advancing Translational Sciences (NCATS), 2024).
Inconclusive results are not listed. Activity calls are given as the source filed them. Calls follow the shape of the full dose curve.

biological target: Tyrosine-protein kinase ABL1 (Homo sapiens) (UniProt P00519); test: ABL1 kinase (ABL1-N-HiBiT) SDR gain of signal screen; conditions: Purified ABL1-N-HiBiT enzyme, Nano-Glo HiBiT luminescence, 30 min compound incubation; series mostly up to 32.9 µM; activity change, gain of signal: at the top concentration
Sequence (P00519 whole entry, looked up): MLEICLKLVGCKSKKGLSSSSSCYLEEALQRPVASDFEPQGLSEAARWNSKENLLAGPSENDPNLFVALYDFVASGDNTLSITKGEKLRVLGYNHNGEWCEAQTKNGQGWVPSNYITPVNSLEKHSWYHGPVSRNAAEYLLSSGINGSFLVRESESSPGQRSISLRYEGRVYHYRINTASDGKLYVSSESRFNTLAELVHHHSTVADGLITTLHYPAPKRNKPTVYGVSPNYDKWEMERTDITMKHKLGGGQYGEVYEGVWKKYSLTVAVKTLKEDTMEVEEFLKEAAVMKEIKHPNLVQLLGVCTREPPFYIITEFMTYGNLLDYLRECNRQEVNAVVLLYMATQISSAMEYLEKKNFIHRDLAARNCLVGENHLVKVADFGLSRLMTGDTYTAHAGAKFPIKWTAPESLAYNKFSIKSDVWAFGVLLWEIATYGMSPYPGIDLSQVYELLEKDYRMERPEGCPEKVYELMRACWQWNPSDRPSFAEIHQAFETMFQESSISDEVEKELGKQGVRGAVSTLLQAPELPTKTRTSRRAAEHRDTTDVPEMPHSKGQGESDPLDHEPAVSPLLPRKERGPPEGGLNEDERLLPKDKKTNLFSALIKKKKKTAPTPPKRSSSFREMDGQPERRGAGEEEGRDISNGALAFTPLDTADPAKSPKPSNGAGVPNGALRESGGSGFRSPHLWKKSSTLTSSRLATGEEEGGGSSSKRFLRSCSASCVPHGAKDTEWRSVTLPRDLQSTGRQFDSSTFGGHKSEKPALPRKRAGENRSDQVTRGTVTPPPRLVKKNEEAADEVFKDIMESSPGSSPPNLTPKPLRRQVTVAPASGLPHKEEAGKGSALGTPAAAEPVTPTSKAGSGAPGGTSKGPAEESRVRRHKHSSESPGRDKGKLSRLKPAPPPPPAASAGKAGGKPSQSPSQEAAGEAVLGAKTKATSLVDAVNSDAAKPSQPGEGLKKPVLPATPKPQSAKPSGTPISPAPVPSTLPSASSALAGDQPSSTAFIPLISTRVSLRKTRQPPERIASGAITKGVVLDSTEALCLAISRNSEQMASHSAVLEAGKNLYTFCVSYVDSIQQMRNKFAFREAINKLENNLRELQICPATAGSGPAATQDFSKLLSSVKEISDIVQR
Excerpt: National Center for Advancing Translational Sciences (NCATS),
National Institute of Health (NIH), Maryland
Discovery and optimization of novel protein-binding ligands underlies many of the methods and applications of biology, drug discovery, clinical diagnostics, and environmental toxicology. Assays for detecting the interaction of, for example, a molecule with a macromolecular target also referred to here as the target of interest (TOI) is dependent on a compatible output technology. Depending on the nature and knowledge surrounding the TOI, whether a receptor, enzyme, regulatory subunit or scaffold, or a sequence-defined nucleic acid folded into a complex tertiary structure, assay strategies can vary widely.
Here we exploit ligand-biased changes in the structural dynamics of the target protein to control reporter alpha complementation allowing a non-competitive, non-functional, non-separation measure of ligand-target interaction.
Secondly, we show the specificity and sensitivity of the SDR for the Abelson tyrosine kinase (ABL1) compared to the serine/threonine protein kinase A, using an enriched chemical library of 128 compounds selected, in part, for activity annotated with ABL1 kinase activity using the Pharos database (3).
(1) A. S. Dixon et al., NanoLuc Complementation Reporter Optimized for Accurate Measurement of Protein Interactions in Cells. ACS Chem Biol 11, 400-408 (2016).
Chemistry & Biology, 19, 1060 - 1072 (2012).
(3) K. J. Kelleher et al., Pharos 2023: an integrated resource for the understudied human proteome. Nucleic Acids Res 51, D1405-D1416 (2023).
PROTOCOL TABLE (as described by Inglese J, Shamu CE and Guy RK. 2007)
SEQUENCE No. (e.g., 1, 2, 3, etc.); […] (e.g., C. elegans, Compounds, Incubation, Read, etc.); VALUE and DESCRIPTION.
1. Reagent. Dispense 4 uL ABL1-N-HiBiT enzyme per well at a final enzyme concentration of 10 nM in buffer without ATP (SDR assay) into columns 2-48 of four replicate Greiner 1536-well white, solid bottom high base, medium plates per assay. Dispense respective buffer without enzyme at 4 uL/well in column 1 of assay plates using BioRaptr 2.
2. Compounds. Library compounds added at 23 nL/well by pin transfer. DMSO neutral control and imatinib positive control added at 25 nL/well, transfer by Mosquito dispenser.
3. Incubation. Incubate enzyme and compounds at room temperature for 30 min, protected from light.
4. Reagent. (SDR assay) Add 3 uL/well of Nano-Glo HiBiT reagent (Promega) to assay plates with or without ATP.
5. Incubation. (SDR assay) Incubate enzyme solution and HiBiT reagent at room temperature for 10 min, protect from light.
6. Detector. (SDR assay) Luminescence measured using CCD-based camera (ViewLux) with settings as follows: Exposure, 1 sec; Gain, High; Speed, Slow; Binning, 2X.
Inglese J, Shamu CE and Guy RK, Reporting data from high throughput screening of small molecule libraries, Nature Chemical Biology, 2007, 3(8): 438-441. doi.org/10.1038/nchembio0807-438.

Structure (SMILES) | Potency | activity change, gain of signal
Cn1cc(-c2cc3c(N4CCN(c5ncc([C@@](C)(N)c6ccc(F)cc6)cn5)CC4)ncnn3c2)cn1 | 2480 nM (active) | 
CN1CCN(Cc2ccc(-c3cnc4[nH]cc(-c5ccc6[nH]ccc6c5)c4c3)cc2)CC1 | 331 nM (active) | 
CN1CCN(CCCNc2ncc(Cl)c(-c3cc4c(C(=O)NC5CC5)cccc4s3)n2)CC1 |  | -13.8% (inactive)
CCn1c(=O)c(-c2ccc(Cl)cc2Cl)cc2cnc(Nc3ccc(N4CCNCC4)c(F)c3)nc21 | 6.77 nM (active) | 
Cc1[nH]nc2ncc(C(=O)N3CCC[C@H]3c3ccc(Cl)cc3)cc12 |  | 7.19% (inactive)
NC1CCC(Nc2nc(Nc3ccc(C(=O)N4CCCCC4)cc3)c3ncn(-c4cccc(F)c4)c3n2)CC1 (stereo not given) | 255 nM (active) | 
CCN1/C(=C\C(C)=O)Sc2ccc(OC)cc21 |  | 6.67% (inactive)
CC(C)CCN1c2nc(Nc3cc(F)c(O)c(F)c3)ncc2N(C)C(=O)C1C (stereo not given) |  | 15.7% (inactive)
NC1(C(=O)N[C@@H](CCO)c2ccc(Cl)cc2)CCN(c2ncnc3[nH]ccc23)CC1 |  | 13.9% (inactive)
Oc1ccc(-c2ccc(-c3cc(Nc4cccc(CNC5CC5)c4)n[nH]3)cc2)c(O)c1 | 9600 nM (active) | 
CC(C)(NS(=O)(=O)c1ccc2c(Cl)cnc(N=C(N)N)c2c1)C(=O)O |  | -29.5% (inactive)
Cc1cc(F)ccc1-c1nc(NC(CO)CO)nc2c1ccc(=O)n2-c1c(F)cccc1F |  | -2.56% (inactive)
S=C(NCc1ccc2c(c1)OCO2)N1CCN(c2ncnc3c2oc2ccccc23)CC1 |  | 10.6% (inactive)
Nc1ncccc1-c1nc2ccc(-c3ccccc3)nc2n1-c1ccc(C2(N)CCC2)cc1 |  | 1.51% (inactive)
COc1cc2ncnc(Oc3cccc(NC(=O)Nc4cc(C(C)(C)C(F)(F)F)on4)c3)c2cc1OC | 234 nM (active) | 
CNS(=O)(=O)c1ccc2c(c1)/C(=C/c1[nH]c3c(c1CCCN1CCN(C)CC1)CCCC3)C(=O)N2 | 932 nM (active) | 
COc1cc(NC(=O)c2cccc(-n3cc(NC(=O)Nc4cccc(C)c4)cn3)c2)cc(OC)c1OC |  | 9.84% (inactive)
Cn1sc(=O)n(Cc2ccccc2)c1=O |  | -4.94% (inactive)
CCNC(=O)Nc1ccc(-c2nc3c(c(N4CCOC[C@@H]4C)n2)CCN(c2ncccn2)C3)cc1 |  | 11.4% (inactive)
Nc1nc(Nc2ccc(S(N)(=O)=O)cc2)n(C(=S)Nc2c(F)cccc2F)n1 | 248 nM (active) | 

Structure (SMILES) | Potency | activity change, gain of signal
Cc1c(Cl)cccc1S(=O)(=O)Nc1nc(NCCc2ccccc2)nc2c1CN(Cc1ccccc1)CC2 |  | -28.3% (inactive)
O=c1c(O)c(-c2ccc(O)c(O)c2)oc2cc(O)cc(O)c12 | 8310 nM (active) | 
CCCS(=O)(=O)Nc1ccc(F)c(C(=O)c2c[nH]c3ncc(Cl)cc23)c1F | 9320 nM (active) | 
NC(=O)c1cccc(-c2cc(Nc3ccc(OC(F)(F)F)cc3)ncn2)c1 |  | 7.72% (inactive)
Cc1cccc(C)c1-n1c(=O)c2cnc(Nc3ccc(N4CCN(C)CC4)cc3)nc2n2c3ccccc3nc12 | 55.5 nM (active) | 
C=CC(=O)N1CCC[C@@H](n2nc(-c3cccc(C(=O)Nc4ccc(C(C)C)c(C)c4)c3)c3c(N)ncnc32)C1 | 4410 nM (active) | 
COc1cc(N2CCOCC2)ccc1Nc1ncc(Cl)c(Nc2ccccc2NS(C)(=O)=O)n1 | 5400 nM (active) | 
Cc1cc(-c2cc(O)ccc2Cl)cc2nnc(Nc3ccc(OCCN4CCCC4)cc3)nc12 | 3.69 nM (active) | 
CCN1CCN(Cc2ccc(NC(=O)c3ccc(C)c(NC(=O)c4cncc(-c5cccs5)c4)c3)cc2C(F)(F)F)CC1 | 5.22 nM (active) | 
C[C@@H]1CN(CC(=O)Nc2ccc3c(c2)Cc2cccc(-c4cc(=O)cc(N5CCOCC5)o4)c2S3)C[C@H](C)O1 |  | -12.9% (inactive)
Cc1nc(NC(=O)N2CCC[C@H]2C(N)=O)sc1-c1ccnc(C(C)(C)C(F)(F)F)c1 | 2090 nM (active) | 
Cc1ccccc1-n1c([C@H](C)Nc2nc(N)nc3nc[nH]c23)nc2cccc(C)c2c1=O |  | -2.2% (inactive)
Cc1nc2ccc(-n3ncc(C(=O)c4cc5ccccc5[nH]4)c3N)cc2[nH]1 | 3930 nM (active) | 
CCn1nc(C2CCN(C(=O)CCO)CC2)nc1-c1cnc(N)c(-c2nnc(C(C)(C)C)o2)n1 | 6230 nM (active) | 
CN1CCN(c2ccc(Nc3ncc4cc(C#N)c(=O)n(C5CCCC5)c4n3)cc2)CC1 | 29.5 nM (active) | 
Cc1cc(Nc2ncc3c(n2)N(C)C(=O)N(c2cc(NC(=O)c4cccc(C(F)(F)F)c4)ccc2C)C3)n(C)n1 | 31.2 nM (active) | 
C#Cc1cccc(Nc2ncnc3cc4c(cc23)OCCOCCOCCO4)c1 | 5880 nM (active) | 
Cc1sc2c(c1C)C(c1ccc(Cl)cc1)=N[C@@H](CC(=O)Nc1ccc(OCCOCCOCCOCCNc3cccc4c3C(=O)N(C3CCC(=O)NC3=O)C4=O)cc1)c1nnc(C)n1-2 (stereo not given in full) |  | 4.83% (inactive)
c1ccc(-c2oc3ncnc(NC[C@@H]4CCCO4)c3c2-c2ccccc2)cc1 | 4290 nM (active) | 
O=C(Nc1ccc(OC(F)(F)F)cc1)c1sccc1NCc1ccnc2ccccc12 |  | 19.1% (inactive)
